Experimental data published in PubChem BioAssay AID651638 (Johns Hopkins Ion Channel Center, 2012).
Among all 2,400 compounds or so, about 2,400 (100%) were called active.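 The calls were made as follows: active = ratio percent of control, averaged over triplicates, above buffer control mean plus 5 SD (cut at about 64% in these data); inactive = the rest.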 So high a share suggests a set chosen from earlier hits. These entries were drawn from the full list.

Target: Potassium channel subfamily K member 3 (Homo sapiens) (UniProt O14649)
Assay: TASK1 potassium channel blockade, triplicate retest – CHO cells, FluxOR thallium flux, confirmation (AID 651638);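 also: ratio is the fluorescence rise from min to max over baseline after thallium stimulus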
Conditions: CHO-KCNK3 thallium flux, FluxOR fluorescence; at 10 µM; active compounds read high; 0% buffer, 100% carvedilol maximal block

Chain of Potassium channel subfamily K member 3 (Homo sapiens) (O14649 whole entry, looked up): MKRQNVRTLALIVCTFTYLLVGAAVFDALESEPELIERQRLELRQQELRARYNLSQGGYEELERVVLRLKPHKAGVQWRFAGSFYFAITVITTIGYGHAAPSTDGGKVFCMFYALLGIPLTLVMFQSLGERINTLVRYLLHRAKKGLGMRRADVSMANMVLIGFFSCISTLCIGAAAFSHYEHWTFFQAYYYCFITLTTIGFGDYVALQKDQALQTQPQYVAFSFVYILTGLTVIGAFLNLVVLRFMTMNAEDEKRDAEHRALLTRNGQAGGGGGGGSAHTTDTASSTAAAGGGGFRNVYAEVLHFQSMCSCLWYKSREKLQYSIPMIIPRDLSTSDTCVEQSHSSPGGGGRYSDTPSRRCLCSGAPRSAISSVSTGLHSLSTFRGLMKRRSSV

Ratio percent of control, active:
CCCCCCCCCCCCN1C(=O)CSC1c1cccnc1 (stereo not given) 125%
CCC(C)(C)n1nnnc1C(c1cccs1)N1CCN(c2nc3ccccc3s2)CC1 (stereo not given) 112%
COC(=O)c1cc(NC2c3ccccc3C(=O)N2c2ccc(Cl)cn2)cc(C(=O)OC)c1 (stereo not given) 115%
O=C(Nc1ccccc1N1CCCC1)c1ccc2ccccc2c1 134%
Cc1c(C(=O)N2CCCc3ccccc32)sc2nc(-c3ccccc3)cn12 102%
CCN(CC)CCN(C(=O)c1cc(Cl)sc1Cl)c1nc2cc3c(cc2s1)OCO3 121%
COc1ccc([N+](=O)[O-])cc1-c1nc2ccccc2nc1-c1ccccc1 127%
C=CCN(C(=O)c1cc(C)cc(C)c1)C1(C(=O)Nc2ccccc2)CCN(C(C)C)CC1 93%
FC(F)(F)c1cccc(NC(=S)Nc2cccc(Cl)c2)c1 127%
N#Cc1cccc(NC(=O)COC(=O)c2ccccc2C(=O)c2ccc(Cl)c([N+](=O)[O-])c2)c1 135%
COc1cc(/C=C(\C#N)c2nc3ccccc3[nH]2)ccc1O 125%
CSc1nnc2c(n1)OC(c1ccsc1)N(C(C)=O)c1ccccc1-2 (stereo not given) 106%
CC(Oc1cccc(NC(=O)c2cccs2)c1)C(=O)c1ccccc1 (stereo not given) 103%
CCOc1ccccc1Oc1cn[nH]c1-c1ccc(OC)cc1O 114%
CSCc1cc(N(C)C)nc(SCc2ccc(Cl)cc2Cl)n1 115%
COc1cccc(NC(=S)N(CCc2c(C)[nH]c3ccccc23)Cc2ccco2)c1 113%
Cc1ccc(NC(=S)N2CCCC(c3ccccc3)=N2)cc1 97.7%
CC(=O)N(C1=C(Cl)C(=O)c2ccccc2C1=O)c1ccc(C(=O)O)cc1 136%
O=C(c1cc(-c2ccc(O)cc2)on1)N1CCCc2ccccc21 76.7%
COc1cc(Cl)c(S(=O)(=O)N2CCN(Cc3ccc4c(c3)OCO4)CC2)cc1Cl 107%
Cc1ccc(NC(=O)COC(=O)CNC(=O)c2ccc(Cl)cc2Cl)cc1S(=O)(=O)N1CCOCC1 89%
CCc1nc(SCC(=O)NNC(=O)c2ccc(C)cc2)c2ccccc2n1 78%
COc1ccc(CCNC(=O)c2ccccc2OCc2ccccc2)cc1 101%
Cc1cccc(C(=O)Nc2ccccc2N2CCN(c3ccc(F)cc3)CC2)c1 119%
O=C(Nc1cccc(Cl)c1)Nc1ccccc1NS(=O)(=O)c1cccs1 138%
COc1ccc(S(=O)(=O)NCCCCOc2ccc(Cl)cc2)cc1 123%
O=C(Oc1ccc(Br)cc1C(=S)N1CCOCC1)c1cccc([N+](=O)[O-])c1 103%
COc1ccccc1NC(=O)CSc1nc2sc(C)c(C)c2c(=O)n1Cc1ccco1 108%
CCCc1cc(C(=O)N2CCCC(CO)(CCCc3ccccc3)C2)n(C)n1 (stereo not given) 103%
CCOc1ccc(C2c3[nH]c4ccccc4c3CCN2Cc2cccn2-c2ncccn2)cc1 (stereo not given) 117%
CCCC(=O)Nc1ccc(Cl)c(NC(=O)c2ccc(Br)o2)c1 92.7%
COc1ccc2c(c1)C(c1cccs1)=NNC(c1cccnc1)=N2 73.3%
CC(=O)c1ccccc1OCc1ccc(C(=O)c2ccccc2)cc1 121%
Cc1cccc(C)c1N1CCN(S(=O)(=O)N2CCCCC2)CC1 122%
CCCCCCCCCCOC(=O)Cn1c(COc2cccc(OC)c2)[n+](C)c2ccccc21 119%
CCn1ncc(Br)c1C(=O)Nc1cc(C)ccc1F 87.3%
N#Cc1ccc(S(=O)(=O)NCC(=O)OCC(=O)NCCc2ccccc2)cc1 63%
Cc1cccc2cc(CN(Cc3nnnn3Cc3ccccc3)C3CCCC3)c(=O)[nH]c12 115%
COc1ccccc1N1CCN(/N=C\C(Br)=C\c2ccccc2)CC1 89.7%
CC(C)c1ccccc1OCC(O)CN(CC(O)COc1cccc2ccccc12)C(C)C (stereo not given) 119%
COc1ccc(CC(=O)Nc2nc(-c3ccc(F)c(F)c3)cs2)cc1OC 134%
COc1cccc(C(=O)NCCSc2ccc(Br)cc2)c1 92.3%
FC(F)(F)c1cc(-c2ccco2)nc(NCc2ccc(Cl)cc2)n1 126%
COCCNc1cc(-c2ccccc2)nc2cc(-c3cccc(F)c3)nn12 130%
CCc1cc(C(c2ccccc2OC)N2CCOCC2)c(NC(=O)c2ccccc2)s1 (stereo not given) 102%
Cc1nc(N2CCN(c3ccccn3)CC2)c2c(C)c(C(=O)Nc3ccc(F)c(Cl)c3)sc2n1 129%
Cc1nc(N2CCOCC2)c2c(C)c(C(=O)Nc3ccc(C(F)(F)F)cc3)sc2n1 136%
O=C(Nc1ccccc1)O/N=C1\CCCCC1c1ccc([N+](=O)[O-])cc1[N+](=O)[O-] (stereo not given) 118%
S=C(Nc1cccc(Br)c1)N1CCn2cccc2C1c1cccnc1 (stereo not given) 79.7%
Cc1cc(C)c(S(=O)(=O)c2ccccc2)c(OC(=O)c2c(F)cccc2Cl)n1 78%
Clc1cccc(-c2nc(NCC3CCCO3)c3ccccc3n2)c1 (stereo not given) 130%
Oc1ccc(/C=N/Nc2nc(-c3ccccc3F)nc3ccccc23)c(O)c1 93.3%
N/C(Cc1ccc([N+](=O)[O-])cc1)=N\OC(=O)COc1ccc2ccccc2c1 112%
CN(CCC(=O)Nc1cc(S(=O)(=O)N(C)C)ccc1Cl)CC(=O)Nc1ccc(F)cc1 118%
CSc1cccc(NC(=S)N(C(C)C)C(C)c2ccccn2)c1 (stereo not given) 98.3%
COc1ccc(Cl)cc1NC(=O)C(C)N1CCc2ccccc21 (stereo not given) 96.3%
FC(F)(F)c1cccc(-c2cc3ccccc3nc2N2CCCC2)c1 101%
COc1cccc(CN(C)CC(O)COC(c2ccccc2)c2ccccc2C)c1 (stereo not given) 110%
O=C(N/N=C/c1sc(N2CCCCC2)nc1-c1cccs1)c1cccnc1 123%
O=C(NCCc1ccccc1)c1ccc2c(c1)N(Cc1ccccc1)CCS2 108%
CC(=O)Nc1cccc(OCC(=O)/C=C2\N(C)c3ccccc3C2(C)C)c1 124%
COc1cccc(CNc2nc(C(F)(F)F)nc3ccccc23)c1 125%
Cc1cccc(NC(=O)c2sc3nc4c(c(-c5ccco5)c3c2N)CCC4)c1 115%
O=C(Cn1cc(C(=O)c2cccs2)c2ccccc21)NCc1cccs1 116%
COC(=O)C1=C(C)N(C(C)c2ccccc2)C(=O)/C1=C\c1ccco1 (stereo not given) 105%
COc1ccc(C2Nc3ccccc3C(=O)N2Cc2ccccc2)cc1Cn1nnc2ccccc21 (stereo not given) 110%
O=C(CC1NCCc2ccccc21)Nc1cccc(Cl)c1 (stereo not given) 115%
CC(Sc1nc2ccccc2c(=O)n1Cc1ccco1)C(=O)c1ccccc1 (stereo not given) 97%
CC(C)c1cc(C(=O)N/N=C/c2ccoc2)c(O)c(C(C)C)c1 123%
Cc1nc(N2CCN(c3ccccn3)CC2)c2c(C)c(C(=O)Nc3ccc(F)cc3)sc2n1 125%
CC(C)CCNC(=O)C(C)N(C(=O)Cn1nnc(-c2ccc(F)cc2)n1)C1CCCC1 (stereo not given) 74%
CC(=O)N1CCCc2cc(S(=O)(=O)N3CCCC(C(=O)N4CCN(c5cccc(Cl)c5)CC4)C3)ccc21 (stereo not given) 119%
CCCOc1ccc2c3c(c(=O)oc2c1OCCC)CCC3 111%
COc1cccc(/C=N/Nc2cc(C)nc(-c3ccccc3O)n2)c1O 134%
CC[n+]1cc(C)ccc1/C=C/c1ccc(N(C)C)cc1 143%
CCCCC(=O)Nc1ccccc1N1CCN(c2ccc(F)cc2)CC1 102%
COc1ccc(CN(C)C(=O)c2cc(-c3ccc(C)cc3C)nc3ccccc23)c(OC)c1OC 129%
N#Cc1nc(Cc2cccc3ccccc23)oc1NCc1ccc2c(c1)OCO2 96%
O=C(N/N=C/c1cccc(OCc2ccccc2)c1)c1ccc(Br)o1 116%
c1ccc2c(NC3C4CC5CC(C4)CC3C5)nc(N3CCOCC3)nc2c1 (stereo not given) 122%
Cc1ccc(NC(=O)c2cc([N+](=O)[O-])ccc2Cl)c(O)c1 119%
O=C(Nc1cccc(S(=O)(=O)Nc2ccc(Cl)cc2)c1)c1ccc2c(c1)OCCO2 105%
O=C(NCCc1c[nH]c2ccccc12)c1cccc(Br)c1 118%
c1ccc(C(c2ccccc2)N2CCN(Cc3nnnn3C3CCCCC3)CC2)cc1 118%
COc1ccc(-c2nc(CCNC(=O)c3ccc(Br)o3)cs2)cc1 84.7%
C=CCSc1nnc(N2C(=O)C(O)=C(C(=O)c3ccco3)C2c2ccc(F)cc2)s1 (stereo not given) 92%
COc1cccc(COc2ccc(N(C)S(=O)(=O)c3ccccc3)cc2)c1 132%
O=C(Nn1c(SCc2ccc([N+](=O)[O-])cc2)nc2ccccc2c1=O)c1ccc(F)cc1 139%
Cc1ccc(S(=O)(=O)NCc2cn3ccsc3n2)c(C)c1 64%
C=CCSc1nsc(NC(=O)Nc2cccc(C(C)=O)c2)n1 109%
O=C(CSc1nc(Nc2ccccc2)nc(N2CCOCC2)n1)Nc1cc(Cl)ccc1O 127%
C=CCN(N=Nc1cccc([N+](=O)[O-])c1)c1cccc([N+](=O)[O-])c1 109%
Cc1cccc(-c2nc3ccc(C(=O)NCCN4CCN(C)CC4)cc3nc2-c2cccc(C)c2)c1 106%
Cc1nonc1C1CCCN1C(=O)c1cc(COc2cccc(C(F)(F)F)c2)on1 (stereo not given) 87.3%
O=C(CNCCC1=CCCCC1)Nc1ccccc1N1CCCCCC1 113%
O=C1c2ccccc2C2=Nc3ccccc3SC(c3ccccc3F)C12 (stereo not given) 128%
COC(=O)c1ccc(COC(=O)C2CCN(S(=O)(=O)c3c(Cl)cccc3Cl)CC2)o1 85.3%
Cc1cc(C)c(C#N)c(SCc2ccc3c(c2)OCO3)n1 137%
Cc1cccc2c1-c1sc(C(=O)NCCCN3CCc4ccccc4C3)cc1CO2 90.3%
CC(C(=O)NCC1CCCCC1)N(C)Cc1cccc(Cl)c1 (stereo not given) 114%
C=CCc1cc(S(=O)(=O)c2ccc(O)c(CC=C)c2)ccc1O 106%
CN1CCc2ccccc2C1Cc1ccccc1NC(=O)c1sc2ccccc2c1Cl (stereo not given) 114%
CS/C(=C\C(=O)c1ccco1)Nc1ccccc1Cl 95%
Cc1cc(NC(=O)Nc2ccc(Cl)cc2)n(-c2ccccc2)n1 100%
COc1ccc(Nc2ncnc3sc(-c4ccccc4)cc23)c(OC)c1 112%
CC(NCc1cccs1)C(=O)Nc1cc(Cl)cc(Cl)c1 (stereo not given) 96.3%
COc1cc(C(=O)Nc2oc(-c3ccccc3)c(-c3ccccc3)c2C#N)cc(OC)c1OC 119%
CSc1nccc(NC(=O)c2ccc(C(C)(C)C)cc2)n1 116%
COc1ccc(C(C)=O)cc1COc1ccc(Cl)c(C)c1 117%
CCc1ccc2nc3sc(C(=O)Nc4nnc(CC)s4)c(N)c3cc2c1 116%
COc1ccccc1C(c1nnnn1C(C)(C)C)N1CCN(Cc2ccccc2)CC1 (stereo not given) 109%
Cc1nc2ccccc2cc1OCc1ccc(F)cc1 134%
Cc1cc(OCCCCOc2ccc(C#N)cc2)ccc1[N+](=O)[O-] 119%
[O-][n+]1ccc(OCc2ccccc2)cc1 73%
Cc1cccc(N(Cc2ccccc2)C(=O)c2ccccc2F)c1 88.3%
